One test relates to Klebsiella pneumoniae. The conditions noted are these: Concentration 20 uM; ASSAY_TEST Inhibition of Bacterial Growth; detection method Absorption (OD600); MEDIA CAMHB; plate type 384well; NBS; CORNING #3640; time 18 hr.
A further test has as its system Candida albicans. As to conditions: 20 µM.
The subject of another test is Cryptococcus neoformans. As to conditions: Concentration 20 uM; ASSAY_TEST Inhibition of Fungal Growth; detection method Resazurin; Absorption (OD600-OD570); plate type 384well; NBS; CORNING #3640.

We go through 31 molecules from ChEMBL document CHEMBL4513149, “CO-ADD screening of MMV (CH) - MMV compounds” (2021).

Results with a measured potency or affinity are listed apart.

What is called Inhibition is the drop in the measured response relative to a control, in per cent.

As to `c1ccc(-c2[nH]c3ccccc3c2C(c2ccccn2)N2CCCC2)cc1` (stereo not drawn), the Inhibition with Klebsiella pneumoniae is 11.72%; in the test with Candida albicans, 1.35%; in the test with Cryptococcus neoformans, -10.11%.
In the case of `O=C1Nc2ccc(Br)cc2C12NCCc1c2[nH]c2ccccc12` (stereo not drawn), the Inhibition with Klebsiella pneumoniae was 4.49%; in the test on Candida albicans, 2.19%; with Cryptococcus neoformans it was -1.68%.
For the molecule `CC(C)(C)OC(=O)N1CCN(c2nccc(-c3ccc(-c4ccc(Cl)cc4)s3)n2)CC1`, the Inhibition in the test on Klebsiella pneumoniae was 5%; with Candida albicans, 3.84%; in the test with Cryptococcus neoformans, -6.76%.
On to `Cc1cc(C)n(-c2ccc(NC(=O)C3CCN(Cc4cnc(C)s4)CC3)cc2)n1`, for which the results for the Inhibition in the test on Klebsiella pneumoniae, with Candida albicans and with Cryptococcus neoformans were 8.14%, 2.85% and -6.76%, respectively.
For `CNC(=O)c1cc(S(=O)(=O)N2CCN(c3ccccn3)CC2)cs1` the same measures were 10.77%, 2.91% and -8.81%.
For `COc1nc2ccc(Br)cc2cc1[C@@H](c1ccccc1)[C@@](O)(CCN(C)C)c1cccc2ccccc12.O=C(O)C(F)(F)F` the same measures were 17.53%, 4.38% and 56.58%.
For `COc1ccc(CN2CCOc3ccc(C(C)(O)CN(C)C)cc3C2)cc1C` (stereo not drawn) the same measures were 16.19%, 4.72% and -11.35%.
For `O=C(Nc1cccc(Cl)c1)c1cnc(N2CCN(c3ccncc3)CC2)c(Cl)c1`, the Inhibition was 13.15% with Klebsiella pneumoniae, 2.09% in the test on Candida albicans and -9.48% with Cryptococcus neoformans.
For `Nc1ncnc2c1ncn2C[C@@H](O)[C@@H](O)C(=O)O` [ERITADENINE] the same measures were 17.23%, 3.88% and -6.54%.
Consider `COC(=O)c1cccc2oc(-c3cccc(OC)c3NC(=O)c3cc(-c4ccccc4)on3)nc12`, for which the Inhibition is 13.16% in the test on Klebsiella pneumoniae, 8.19% with Candida albicans and -3.51% in the test with Cryptococcus neoformans.
For `CC(C)C(Oc1cccc2ccccc12)C(=O)O` (stereo not drawn) the same measures were 6.53%, 8.4% and 4.84%.
The matching figures for `CC(C)(C)c1ccc(N[C@@H]2CCCC[C@H]2NC(=O)c2ccco2)cc1`: -12.61%, 5.24% and -2.08%.
Consider `N#Cc1nc(-c2ccccc2)oc1S(=O)(=O)c1ccc(Cl)cc1`, for which the Inhibition with Klebsiella pneumoniae was -0.86%; in the test on Candida albicans it was 3.69%; with Cryptococcus neoformans, -7.91%.
Turning to `Cc1cc(Cl)c(S(=O)(=O)N2CCCC2)cc1OCC(=O)NC1CCCCC1`, the Inhibition in the test with Klebsiella pneumoniae was 2.55%; in the test with Candida albicans it was 9.11%; in the test on Cryptococcus neoformans, -9.39%.
For `COc1ccc(N(CCc2cccc(C)n2)C(=O)C2CCCCC2)cc1` the same measures were 6.26%, -0.29% and -4.98%.
For `CC(Oc1cccc(Cl)c1)C(=O)Nc1ccc2oc(-c3ccncc3)nc2c1` (stereo not drawn) the same measures were 9.56%, 6.74% and -15%.
For `COc1cc(Br)cc2cc(C(=O)Nc3cccc(C(F)(F)F)c3)c(=O)oc12` the same measures were 7.93%, 3.09% and -6.76%.
Regarding `CC[C@H](CO)NCCN[C@H](CC)CO.Cl.Cl`, the Inhibition with Klebsiella pneumoniae turned out to be 9.73%; with Candida albicans, 3.25%; in the test with Cryptococcus neoformans, 1.15%.
The matching figures for `COc1cc(OC)cc(C(=O)NCC2Cc3cc(Cl)cc(-c4ccncc4)c3O2)c1` (stereo not drawn): 8.14%, 4.34% and -5.78%.
The matching figures for `Cc1cccc(Cn2ccc(NC(=O)c3ccc4c(c3)OCO4)n2)c1`: 15.15%, 6.79% and 3.81%.
The matching figures for `N#CCN(CCCCN1CCN(c2ccc(F)cc2)CC1)C(=O)OCc1ccccc1`: 11.82%, 2.42% and -5.61%.
Turning to `CC(C)NCC(=O)Nc1cccc(C(=O)Nc2cccc(C(F)(F)F)c2)c1`, the Inhibition in the test with Klebsiella pneumoniae is 10.29%; in the test with Candida albicans, 3.29%; in the test with Cryptococcus neoformans, -11.79%.
For `Cl.Cn1ccnc1CNCCS(=O)(=O)c1cccc(Nc2ccc(-c3cccc(F)c3)cn2)c1` the same measures were 13.22%, 4.46% and -9.08%.
The matching figures for `Cc1[nH]c2cc(F)cc(F)c2c(=O)c1-c1ccc(Oc2ccc(OC(F)(F)F)cc2)cc1`: 5.11%, 3.94% and -10.28%.
For `CN(C(=O)c1cc2c(-c3cncnc3)cccc2[nH]1)c1ccccc1` the same measures were 10.84%, 6.97% and -9.57%.
With `c1ccc(-c2cc(N3CCCCC3)c3ccccc3n2)nc1`, the Inhibition in the test on Klebsiella pneumoniae was 14.97%; in the test with Candida albicans, -0.2%; in the test with Cryptococcus neoformans it was -6.72%.
The matching figures for `COc1ccc(-c2cnc3ccc(N4CCCC4)nn23)cc1OC`: 12.07%, 4.32% and -8.28%.
In the case of `c1ccc(Oc2ccc(-c3cc(N4CCOCC4)[nH]n3)cc2)cc1`, the Inhibition was 8.77% with Klebsiella pneumoniae, 5.83% with Candida albicans and -7.11% in the test on Cryptococcus neoformans.
`Brc1c(-c2ccc3c(c2)OCO3)nc2ncccn12`: the figures for the Inhibition in the test on Klebsiella pneumoniae, with Candida albicans and in the test on Cryptococcus neoformans were 12.72%, 3.56% and -13.08%, respectively.
The matching figures for `Cc1cccc(-c2nc(Nc3ccncn3)c3sccc3n2)n1`: 15.76%, 3.59% and 61.44%.
For `Cc1cc(C)cc(COc2ccc3c(C)c(CCC(=O)O)c(=O)oc3c2C)c1` the same measures were 9.77%, 6.48% and -0.19%.
